Screens (PubChem)
Pf growth 96h: inhibits malaria parasite growth, 96 h. P. falciparum luciferase reporter growth, 96 h. AID 504834. Potency, µM (highest dose often 28.7 µM), most hits filed as inhibitors. 6.9% of 320,000 active
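P. falciparum expressing integrated firefly luciferase, in erythrocytes at 2% hematocrit, 0.05% parasitemia, incubated with compounds 96 h at 37 C, 5% CO2. Growth inhibition read as loss of luminescence; two-generation exposure targets delayed-death apicoplast inhibitors.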
Pf growth 48h: P. falciparum growth inhibition at 48 hours (one generation) | Potency, µM (doses to about 28.7 µM), hits mostly inhibitors | 5.9% of 310,000 active | P. falciparum luciferase growth in erythrocytes, 48 h
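Growth was read as firefly luciferase luminescence after a 48 h, 37 C, 5% CO2 exposure of compounds to reporter-bearing P. falciparum cultures (0.1% parasitemia, 2% hematocrit final) in Albumax-supplemented RPMI 1640.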
Sm TGR inh: S. mansoni TGR enzyme inhibition | Potency, µM (series often up to 114 µM), usual class: inhibitors | AID 485364 | Q962Y6 | 3% of 360,000 active | purified TGR, DTNB reduction, TNB absorbance 405 nm; further: nearly all actives have a fitted effect of over 60% in size
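Kinetic colorimetric format: TGR-catalysed, NADPH-driven DTNB reduction monitored via TNB absorbance. Enzyme dispensed at 20 nM; compound exposure 15 min at room temperature before reaction start.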
SARS PLpro yeast: blocks SARS-CoV papain-like protease in a yeast assay. S. cerevisiae expressing SARS-CoV PLpro, growth rescue. Potency, µM (highest dose often 32.9 µM), actives largely listed as activators. 0.19% of 330,000 active; calls by dose curve; further: nearly all actives have a fitted effect of over 55% in size
Numbers stand for hits; n = inactive; u = inconclusive; x = no result given. Sampled rows, rich in hits. Any-hit rate of the full collection: about 12%. Unless noted, the call rests on the fitted dose curve; in most records, active means well fitted curve in the direction sought with a large enough effect; inconclusive means small, poorly fitted or top-dose-only effect, or another doubt; inactive means no such curve, though single readings can be large; an effect the other way counts as inactive or inconclusive.

SMILES	Pf growth 96h	Pf growth 48h	Sm TGR inh	SARS PLpro yeast
CCOC(=O)c1c(NC(=O)CSc2nncs2)sc(C)c1C	n	n	n	n
C=CCn1c(=NC(=O)c2ccco2)sc2cc(C(=O)OC)ccc21	n	n	n	n
COc1cc(NC(=O)c2cc(-c3ccccc3Cl)on2)cc(OC)c1OC	12µM	n	n	n
Cn1c(NC(=O)C[n+]2cc(-c3ccccc3)n3c2CCC3)cc(=O)n(C)c1=O	0.83µM	2.6µM	n	n
COc1ccc(-c2cc3ccc(O)c(CN4CCN(C)CC4)c3oc2=O)cc1OC	x	x	n	x
Cc1cc(C)c2nc(N3CCCC(C(=O)NC4CCCC4)C3)sc2c1 (stereo unspecified)	5.22µM	n	n	n
COc1ccc(CCNC(=S)NCCc2ccc(OC)c(OC)c2)cc1OC	13.1µM	6.57µM	n	n
COc1ccccc1-n1c(CCC(=O)O)ccc1-c1ccccc1	n	n	28.2µM	n
N=c1c(C(=O)NCCc2ccccc2)cc2c(=O)n3ccccc3nc2n1Cc1ccco1	n	2.3µM	n	n
S=C(NCc1ccncc1)Nc1ccccc1	n	n	n	n
CN(CC(=O)Nc1ccc(Br)cc1)S(=O)(=O)c1cccc2nsnc12	x	x	n	x
CCC[C@H](CN[C@@H](CNC)[C@H](C)CC)NCCc1cc(C(F)(F)F)cc(C(F)(F)F)c1	2.08µM	4.15µM	n	n
CN(CCCNC(=O)CCC(=O)N1CCOc2ccc(Cl)cc21)Cc1ccccc1	14.7µM	n	n	n
COc1ccccc1Cc1nc2ccccc2nc1SCC(=O)NCc1ccc(F)cc1	x	x	n	x
Cc1cccc(OC(C)C(=O)Nc2cc(S(=O)(=O)N3CCCCC3)ccc2C)c1 (stereo unspecified)	u	9.3µM	n	n
CC(=O)N1CCN(C(=O)c2cccc(NS(=O)(=O)c3ccc(Br)cc3)c2)CC1	n	u	n	n
COc1ccc(CCNC(=O)c2sc3nc4n(c(=O)c3c2C)CCCC4)cc1OC	x	x	35.5µM	x
CCOC(=O)c1sc(NC(=O)/C=C/c2cnn(CC)c2C)c(C(=O)OCC)c1C	8.28µM	u	n	n
Cc1ccc(O)c(/C=N/NC(=O)C2=NNC(c3ccccc3)(c3ccccc3)C2)c1	u	2.94µM	u	6.31µM
COc1ccc(OC)c(-n2nnnc2SCC(=O)NCCc2ccccc2)c1	9.28µM	n	n	n
Oc1ccc(C2Nc3cccc4cccc(c34)N2)c(O)c1	1.5µM	6.6µM	50µM	n
Cc1cc2c3c(c1)C(C)CC(C)(C)N3C(=O)C2=C(C#N)C#N (stereo unspecified)	u	u	3.98µM	n
COc1ccc(C2c3ccc(O)cc3Oc3ncn4nc(-c5ccco5)nc4c32)cc1OC (stereo unspecified)	n	u	n	n
Cc1cc(C(=O)N/N=C/c2cccc([N+](=O)[O-])c2)c(C)n1-c1ccccc1	u	u	n	n
O=C(NC(=S)Nc1ccccc1Cl)c1cncc(Br)c1	11.7µM	n	n	n
SMILES	Pf growth 96h	Pf growth 48h	Sm TGR inh	SARS PLpro yeast
CCOC(=O)C1=c2s/c(=C\c3ccncc3)c(=O)n2C(N)=C(C(=O)OC)C1c1ccncc1 (stereo unspecified)	n	n	n	n
CN(C)S(=O)(=O)c1cccc(NC(=O)c2cccc(N3C(=O)CCC3=O)c2)c1	n	u	n	n
CCOc1ccc(C(=O)Nc2cccc(NC(=O)c3ccc(C(C)(C)C)cc3)c2)cc1Br	x	x	n	x
Cc1ccccc1OCC(=O)Nc1nnc(-c2ccncc2)s1	15µM	n	n	n
Cc1ccc(S(=O)(=O)N(C)C)cc1NC(=S)Nc1ccc2cn[nH]c2c1	n	n	18µM	n
CN(C)/C=N/c1c(C#N)cnn1-c1ncnc2sc(-c3ccccc3)cc12	10µM	u	n	n
O=C(CN1C(=O)c2cccc3cccc1c23)NC1CCCC1	n	n	n	n
COc1cccc(-c2csc(N3CCN(C(=S)Nc4ccccc4)CC3)n2)c1	u	u	n	n
O=C(NCC1CC1)c1ccc(Nc2nc3ccc(Br)cc3[nH]2)cc1	11.7µM	u	3.55µM	n
CCS(=O)(=O)c1nc2ccccc2n1Cc1ccccc1Cl	10µM	u	n	n
Cc1cc(C)nc(SCc2nnc(SCC(=O)N3CCCc4ccccc43)n2C)n1	n	u	n	n
CCN(CC(=O)N1CCCC1)S(=O)(=O)c1ccc(OC)cc1	n	n	n	n
COc1ccc(Oc2c(-c3ccc(O)cc3O)n[nH]c2C)cc1	n	n	n	n
CCN(CC)c1ccc(NC(=O)c2ccccc2F)cc1S(=O)(=O)Nc1ccccc1OC	10.4µM	4.65µM	n	n
Cc1cc2c(cc1S(=O)(=O)N1CCCC1)n(C)c(=O)c(=O)n2C	13µM	n	n	n
Cc1ccc(S(=O)(=O)c2cc3c(=O)n4cccc(C)c4nc3n(C3CCCCC3)c2=N)cc1	n	n	n	n
c1ccc(Cn2c(CN3CCCC3)nc3ccccc32)cc1	9.28µM	u	n	n
Cc1cc(C)n(-c2nc(SCCN(C)C)c3c4c(sc3n2)COC(C)(C)C4)n1	1.5µM	1.9µM	n	n
COc1cc(NC(=O)CCc2c(C)nc3c(c(C)nn3-c3ccccc3)c2C)cc(OC)c1OC	x	x	n	x
CC(=O)NCCCS(=O)(=O)O	n	n	x	x
COCCNC(=O)c1cc(-c2ccccc2C)nn1CC1CC(c2cccnc2)=NO1 (stereo unspecified)	x	x	x	n
COc1ccc(C2CC(=O)Oc3c(C(CCN4CCCC(C)C4)c4ccc(N(C)C)cc4)c(OC)cc(OC)c32)cc1 (stereo unspecified)	u	u	n	n
FC(F)(F)c1ccc2c(c1)C1C=CCC1C(c1ccncc1)N2 (stereo unspecified)	n	u	n	n
Cc1cc(OCC(=O)Nc2sc3c(c2C(N)=O)CCCC3)ccc1C(C)C	x	x	n	x
COc1ccc(COc2cc(-c3cccc(OC)c3)nc3ccc(N)cc23)cc1	5.9µM	15µM	n	n
SMILES	Pf growth 96h	Pf growth 48h	Sm TGR inh	SARS PLpro yeast
COc1ccc(-c2ccc(C(c3c(C)[nH][nH]c3=O)c3c(C)[nH][nH]c3=O)o2)c([N+](=O)[O-])c1	n	n	28.2µM	n
CCCCc1ccc(NC(=O)Cn2nnc3sc4c(c3c2=O)CCC(C)C4)cc1 (stereo unspecified)	x	x	n	x
O=C(C1CC1)N1CCc2cc(Br)cc(S(=O)(=O)NCCCN3CCCC3)c21	9.3µM	n	n	n
Cc1ccc(Cc2nnc3n(-c4ccccc4)nc(C(=O)c4ccccc4)n3c2=O)cc1	13µM	13µM	n	n
Cc1ccccc1NC(=O)N1CCN(c2ncccn2)CC1	2.33µM	n	n	n
CCN(CC)CCCNc1nc(N)c([N+](=O)[O-])c(N2CCCCCC2)n1	2.94µM	n	n	n
Cc1occc1C(=O)NCc1ccc(C(=O)O)o1	n	x	39.8µM	n
CCN(CC(=O)Nc1ccc(OC)cc1)CC(=O)Nc1sc2c(c1C(=O)OC)CCCC2	n	u	n	n
